Reference: the supplement of paper PMC10849652
The full data set covers some 7,900 targets. This sample favours those with a hit. About 0.6% of all pairs of compound and target were hits.

target: ZCCHC17 (UniProt Q9NP64); test: log2 fold change, soluble protein after heating vs DMSO (PISA); higher = thermal stabilisation; K562 cells, 10 uM, 30 min; active = over 0.2 and 3.5 SD of the protein, either way, in both replicates (recomputed)
In short: (§1)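 K562 cells at 2×10^6 cells/mL were given 10 μM compound for 30 min. Aliquots then went through 3 min of heating across 48°C-58°C, were pooled, and were extracted in PBS with 0.5% NP-40 at 4°C, and the supernatant after 21,000xg for 90 min was quantified by TMTpro 16plex LC-MS/MS with channel sums equalised. Thermal stability relative to control samples, from duplicates, is given as log2 fold change.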

ZCCHC17, sequence (Q9NP64 whole entry, looked up): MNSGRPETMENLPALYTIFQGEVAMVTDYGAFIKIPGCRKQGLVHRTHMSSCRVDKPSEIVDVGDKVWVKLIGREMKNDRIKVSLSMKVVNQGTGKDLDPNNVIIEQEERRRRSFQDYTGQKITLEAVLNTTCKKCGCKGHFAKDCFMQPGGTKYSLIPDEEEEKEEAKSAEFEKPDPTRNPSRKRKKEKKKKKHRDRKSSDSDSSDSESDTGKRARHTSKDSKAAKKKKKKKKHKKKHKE

Structure (SMILES) | log2 fold change
CON(C)C(=O)N1N=C(c2cc(F)ccc2F)S[C@@]1(CCCN)c1ccccc1 [filanesib] | 0.565 (active)
NC(=O)Nc1cc(-c2cccc(F)c2)sc1C(=O)N[C@H]1CCCNC1 | -0.064 (inactive)
CCCS(=O)(=O)Nc1ccc(F)c(C(=O)c2c[nH]c3ncc(-c4ccc(Cl)cc4)cc23)c1F [vemurafenib] | -0.396 (inactive)
Cc1ccc(NC(=O)c2cccc(C(C)(C)C#N)c2)cc1Nc1ccc2ncn(C)c(=O)c2c1 | -0.065 (inactive)
CNC(=O)c1ccc(Nc2ncc(C(F)(F)F)c(NCc3nccnc3N(C)S(C)(=O)=O)n2)cc1 [defactinib] | 0.149 (inactive)
Nc1ccccc1NC(=O)c1ccc(CNC(=O)OCc2cccnc2)cc1 [entinostat] | 0.081 (inactive)
NCC(=O)Nc1ccc(-n2nc(C(F)(F)F)cc2-c2ccc3c(ccc4ccccc43)c2)cc1 | -0.137 (inactive)
CN1CCN(c2nc(C3=C(c4c[nH]c5ccccc45)C(=O)NC3=O)c3ccccc3n2)CC1 [sotrastaurin] | -0.095 (inactive)
CS(=O)(=O)c1ccc(-c2cnc(N)c(C(=O)Nc3ccccc3)n2)cc1 | -0.069 (inactive)
COC(=O)[C@H](CCSC)NC(=O)c1ccc(NC[C@@H](N)CS)cc1-c1ccccc1 | 0.033 (inactive)
CN(C)CC(=O)Nc1ccc2[nH]c(=O)c3ccccc3c2c1 | -0.059 (inactive)

target: ZCCHC9 (UniProt Q8N567); test: as above
In short: as §1

ZCCHC9, sequence (Q8N567 whole entry, looked up): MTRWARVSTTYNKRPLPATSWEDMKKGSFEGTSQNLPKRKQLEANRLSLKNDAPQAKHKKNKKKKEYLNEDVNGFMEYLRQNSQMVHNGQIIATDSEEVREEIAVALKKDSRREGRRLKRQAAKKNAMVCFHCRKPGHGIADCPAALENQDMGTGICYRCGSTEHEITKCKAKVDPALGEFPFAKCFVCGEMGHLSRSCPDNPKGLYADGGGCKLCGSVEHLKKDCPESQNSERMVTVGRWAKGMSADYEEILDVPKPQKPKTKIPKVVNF

Structure (SMILES) | log2 fold change
CON(C)C(=O)N1N=C(c2cc(F)ccc2F)S[C@@]1(CCCN)c1ccccc1 [filanesib] | 0.527 (active)
NC(=O)Nc1cc(-c2cccc(F)c2)sc1C(=O)N[C@H]1CCCNC1 | -0.11 (inactive)
Cn1cncc1[C@@](N)(c1ccc(Cl)cc1)c1ccc2c(c1)c(-c1cccc(Cl)c1)cc(=O)n2C [tipifarnib] | 0.113 (inactive)
CN1CCC(CNc2ccc3ncc(-c4cccc(OC(F)(F)F)c4)n3n2)CC1 | 0.181 (inactive)
Cc1cc(Nc2cc(CN3CCOCC3)c3nc(C)c(Cc4ccc(Cl)cc4F)n3n2)n[nH]1 [gandotinib] | 0.265 (inactive)
CC[C@@H]1C(=O)N(C)c2cnc(Nc3ccc(C(=O)NC4CCN(C)CC4)cc3OC)nc2N1C1CCCC1 | 0.246 (inactive)
CCCS(=O)(=O)Nc1ccc(F)c(C(=O)c2c[nH]c3ncc(-c4ccc(Cl)cc4)cc23)c1F [vemurafenib] | -0.11 (inactive)
CS(=O)(=O)CCNCc1ccc(-c2ccc3ncnc(Nc4ccc(OCc5cccc(F)c5)c(Cl)c4)c3c2)o1 [lapatinib] | 0.028 (inactive)
CCCc1cc(C)[nH]c(=O)c1CNC(=O)c1cc(-c2ccnc(N3CCN(C)CC3)c2)cc2c1cnn2C(C)C | 0.057 (inactive)
Cc1ccc(NC(=O)c2cccc(C(C)(C)C#N)c2)cc1Nc1ccc2ncn(C)c(=O)c2c1 | -0.227 (inactive)
c1cc(OCCN2CCCCC2)cc(-c2n[nH]c3ccc(-c4nnc[nH]4)cc23)c1 | -0.067 (inactive)
COC(=O)N[C@@H](C)CNc1nccc(-c2cn(C(C)C)nc2-c2cc(Cl)cc(NS(C)(=O)=O)c2F)n1 [encorafenib] | 0.002 (inactive)
O=C(O)c1ccc2c(c1)nc(Nc1cccc(Cl)c1)c1ccncc12 [silmitasertib] | 0.095 (inactive)
FC(F)(F)c1ccc(/C=C/c2nc(COc3ccc(CCCCn4ccnn4)cc3)co2)cc1 [mubritinib] | -0.087 (inactive)
CNCc1ccc(-c2[nH]c3cc(F)cc4c3c2CCNC4=O)cc1 [rucaparib] | 0.4 (inactive)
COc1cc(Nc2ncc3c(n2)-c2ccc(Cl)cc2C(c2c(F)cccc2OC)=NC3)ccc1C(=O)O [alisertib] | -0.083 (inactive)
CC[C@@H]1C(=O)N(C)c2cnc(Nc3ccc(C(=O)N[C@H]4CC[C@H](N5CCN(CC6CC6)CC5)CC4)cc3OC)nc2N1C(C)C [volasertib] | 0.226 (inactive)
CNC(=O)c1ccc(Nc2ncc(C(F)(F)F)c(NCc3nccnc3N(C)S(C)(=O)=O)n2)cc1 [defactinib] | 0.216 (inactive)
COc1cc2nc(-c3cc(F)ccc3O)nc(N[C@@H]3CNC[C@H]3C(C)(C)O)c2cc1OC | -0.006 (inactive)
Nc1ccccc1NC(=O)c1ccc(CNC(=O)OCc2cccnc2)cc1 [entinostat] | -0.112 (inactive)
